Screening data as filed in PubChem BioAssay.
Dicer inh: inhibitors of Dicer pre-microRNA processing, primary screen, biochemical, cat-ELCCA, chemiluminescence; z-score at 25 µM; AID 1347074, 2019; Endoribonuclease Dicer (Homo sapiens), Q9UPY3; 6% of 47,000 active; cat-ELCCA pre-miR-21 Dicer processing; hits give high values; in the data active = z-score above about 3, passing the limit was not always enough;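 note: plate controls were vehicle for no effect and no enzyme for full effect; higher signal means more uncleaved substrate so more Dicer inhibition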
Numbers without * were called inactive. The entries come from a sample that favours hits as a whole.

SMILES	Dicer inh
CC1=CC(C)(C)N(C(=O)Nc2ccc(C)cc2)c2ccc(C)cc21	-0.67
Cc1c(Br)sc2sc(-c3ccnc(SCc4ccccc4)n3)c(C)c12	0.5
Cn1c(-c2c(CCC(=O)O)oc3cc(O)ccc3c2=O)nc2ccccc21	1.3
CC(C)n1cc(-c2nc(-c3ccc(Cl)cc3)cs2)c(=O)n(Cc2ccccc2)c1=O	-0.66
CCCc1c(SC(=O)N(C)C)ccc2c(C)cc(=O)oc12	-0.37
O=S(=O)(c1cccs1)N1CC=C(c2ccccc2)CC1	-0.2
C=CCN1C(=O)C(O)(CC(=O)c2cccc(Br)c2)c2ccccc21 (centres undefined)	-0.24
Cc1ccc(C(=O)NC(=S)NNc2ncc(C(F)(F)F)cc2Cl)cc1	-0.66
O=C(CSc1nc2ccccc2nc1N1CCOCC1)N1CCCc2ccccc21	3.4*
CC1CC(C)(C)N(C(=O)NC2CCCCC2)c2ccccc21 (centres undefined)	2.5
S=C(NCc1ccccc1Cl)NC12CC3CC(CC(C3)C1)C2	0.78
Cc1c(C)c(C)c(C(=O)CCC(=O)O)c(C)c1C	-0.67
Cc1noc(C)c1S(=O)(=O)N1CCC(C(N)=O)(N2CCCCC2)CC1	-0.36
Cc1noc(C)c1C(=O)N(C(C)C)C(C)C	9.2
COc1cc(C2=N/C(=C/C=C/c3ccccc3)C(=O)O2)cc(OC)c1OC	2.1
O=c1[nH][nH]c(=S)n1-c1ccc(Cl)c(Cl)c1	0.41
Cc1ccc(C2c3c(oc4ccccc4c3=O)C(=O)N2c2ccc(C)cn2)cc1 (centres undefined)	4.2*
O=[N+]([O-])c1cc(C2OCC3(CO)COC(c4csc([N+](=O)[O-])c4)N23)cs1 (centres undefined)	2.4
NC(=O)CNC(=O)COc1ccccc1	-0.24
O=C1CC(c2nc3ccccc3n2Cc2ccccc2Cl)CN1c1ccccc1 (centres undefined)	4*
CCCC(=O)Nc1sc2c(c1C(=O)OC)CCC2	0.71
Nc1ccc(CCc2nc3ccc(N)cc3[nH]2)cc1	0
COc1ccc2ccccc2c1C(O)c1nccn1C (centres undefined)	-3.6
Oc1ccccc1Nc1nc(-c2cccnc2)nc2ccccc12	11*
Nc1nc2c(nc(N3CCCC3)n2[C@H]2O[C@@H](CO)[C@H](O)[C@@H]2O)c(=O)[nH]1	-1.6
SMILES	Dicer inh
N#CC1=C2N=C(N)c3ccccc3N2C2=C(C(=O)CCC2)C1c1cccnc1 (centres undefined)	1.3
COc1ccccc1Nc1nc(N)nc(CN2CCN(C)CC2)n1	0.45
CCOc1ccc(N2C(=O)CC(Sc3nc(C)c(CC)c(C)c3C#N)C2=O)cc1 (centres undefined)	3.4*
O=C(O)c1ccc(N2C(=O)C3CCCCC3C2=O)cc1 (centres undefined)	-0.32
N#C/C(=C\N1CCc2ccccc2C1)C(=O)c1cccs1	0.66
O=c1c(-c2ccc(Cl)cc2)c(C(F)(F)F)oc2c(CN3CCCC3)c(O)ccc12	2.9
CNC(=S)N(C)NC(=S)Nc1ccc(OC)c(OC)c1	1.4
CC(=O)n1nccc1-c1cc(-c2ccccc2)no1	2.4
Cc1ccc(C(NC(=O)C(C)C)c2cc(Cl)c3cccnc3c2O)cc1 (centres undefined)	1.7
Cn1ccnc1SCC(=O)Nc1nc2ccccc2s1	-0.98
COC(=O)c1sc(N2C(=O)c3oc4ccccc4c(=O)c3C2c2cccc(Cl)c2)nc1C (centres undefined)	1.8
COC(=O)c1cn(C(=O)c2cccs2)c2ccccc12	3*
Cn1c2c(c(=O)n(C)c1=O)C(c1ccc(OCc3ccccc3)cc1)C1=C(N2)c2ccccc2C1=O (centres undefined)	1.9
CC(C)c1nnc(NC(=O)Nc2ccccc2)s1	1.3
c1ccc2c(c1)nc1n2CN(CCCN2CCOCC2)CN1	1.2
COC(=O)C1=C(C)NC2=C(C(=O)CC(c3ccccc3)C2)C1c1ccc(Br)cc1 (centres undefined)	1.3
O=S(=O)(CCS(=O)(=O)c1cccs1)c1ccccc1	-1.8
COc1ccc2nc(C)cc(Nc3ccc(Br)cc3)c2c1	5*
CCOC(=O)c1c(C)oc2cc(Cl)c(O)c(CN(C)C)c12	1.8
CN(C)c1ccc(C(=O)CC2(O)C(=O)N(Cc3ccc(Cl)cc3)c3ccccc32)cc1 (centres undefined)	-1.7
O=C1N2CN(CCO)CN3C(=O)N4CN(CCO)CN1C4C23 (centres undefined)	-0.36
COc1ccc(N)c2nc(C)c(C)nc12	-3.6
COc1cccc(N2CC(=O)N(N)CC2=O)c1	3.8*
COc1ccc2c3c(cccc13)C(=O)CC2	4.2*
O=C(Nc1nnc(-c2ccc(F)cc2)s1)c1ccc(F)cc1	1.1
SMILES	Dicer inh
N=C(N)c1ccc(Cl)cc1	3.7*
COc1cc(/C=N/NC(=S)N/N=C/c2ccc(O)c(OC)c2)ccc1O	3.9*
CSc1nc2ccccc2n1CCOc1ccccc1	-1.9
CCOc1ccc(Oc2nc(NCC(C)C)nc(N3CCOCC3)n2)nn1	5.8*
CCCCC1(C2CC(=O)N(c3cc(F)ccc3F)C2=O)C(=O)N(c2ccccc2)N(c2ccccc2)C1=O (centres undefined)	0.44
CCOc1cc(C(Nc2ccccn2)c2ccc3ccc(C)nc3c2O)ccc1OC (centres undefined)	0.5
Cc1ccc2nc(Cc3ccc(N)cc3)oc2c1	0.81
CCc1nn2c(N)c(C#N)cnc2c1-c1ccc(F)cc1	-0.32
CCCc1cc(C(=O)Cc2csc(C)n2)c(O)cc1O	1.6
O=C(NCCNc1ncc(C(F)(F)F)cc1Cl)C1=Cc2cc(Cl)ccc2OC1	-0.07
Cc1ccc(C)n1-c1ccc(C2(O)CCSc3ccc(F)cc32)cc1 (centres undefined)	4*
CCCS(=O)(=O)c1c(S(=O)(=O)CCC)c2ccccn2c1C(=O)OC	0.22
O=C1CC(c2ccccc2Cl)Cc2nc(N3CCc4ccccc4C3)ncc21 (centres undefined)	2.8
O=C(NCc1cccs1)Nc1cc2ccccc2s1	-1.3
N#Cc1c(NC(=O)c2ccc(Br)cc2)sc2c1CCCC2	-1.1
O=C(c1cccc(Cl)c1)N(Cc1cccs1)C1CCS(=O)(=O)C1 (centres undefined)	1.8
CCCCN1C(=O)C2(/C(=C(/O)c3ccc(OC)cc3)C(=O)C(=O)N2CCOC)c2ccccc21 (centres undefined)	3.7*
CCOc1cc(/C=C(\C#N)C(N)=O)ccc1O	-0.96
N#CC1=C(SCC(=O)Nc2ccc(Br)cc2)NC(=O)CC1c1ccc2c(c1)OCO2 (centres undefined)	-0.82
COCc1cc(=O)oc2cc(OC(C)=O)c(Cl)cc12	0.17
Cc1nn(-c2ccccc2)nc1C(=O)N1CCC(O)(c2ccc(Cl)cc2)CC1	1.6
CNC(=S)NNC(=O)c1ccc(Cl)cc1Cl	-1.6
CC1=C(C(=O)OC(C)C)C(c2ccc3c(c2)OCO3)C2=C(CCCC2=O)N1 (centres undefined)	0.26
O=C(Cn1c(=O)oc2ccccc21)Nc1nncs1	-0.26
O=[N+]([O-])C1=Cc2cc(Cl)cc(Cl)c2OC1c1ccc(F)cc1 (centres undefined)	5.2*
